The source of these data is PubChem BioAssay AID2540 (Sanford-Burnham Center for Chemical Genomics, 2010).

The term inhibition denotes the relative decrease from the control value, in per cent.

Molecules are shown by their SMILES. The whole screen tested about 330,000 compounds, of which about 4,100 (1.2%) were called active. The entries come from a sample that favours actives as a whole. A number with no mark means an inactive call. Rule as the data show it: active = inhibition above about 50%; inactive = the rest.

Sequence of Sentrin-specific protease 8 (Homo sapiens) (Q96LD8 whole entry, looked up): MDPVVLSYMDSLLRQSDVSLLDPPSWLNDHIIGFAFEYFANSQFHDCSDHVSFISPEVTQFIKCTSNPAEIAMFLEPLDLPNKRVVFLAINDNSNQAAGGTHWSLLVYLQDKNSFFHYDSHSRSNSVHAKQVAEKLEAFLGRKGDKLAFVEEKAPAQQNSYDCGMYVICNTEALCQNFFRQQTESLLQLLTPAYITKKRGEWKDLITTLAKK

The test addresses Sentrin-specific protease 8 (Homo sapiens) (UniProt Q96LD8). The test is described as follows: blockers of human SENP8 peptidase activity – biochemical, luminescence, primary screen (AID 2540). Particulars: purified SENP8, Z-RLRGG-aminoluciferin cleavage, at 10 µM, hits give high values.
Turning to `O=C(NCC1CC1)c1onc(CSc2ccccc2)c1C(=O)NCC1CC1`, the inhibition is 1.24%.

`Cc1nc(C(=O)N2CCCC(C(=O)c3ccc(Cl)cc3)C2)cs1` (configuration not stated): the inhibition is -2.8%.

On to `O=C(c1ccc(F)cc1)n1cc(C(=S)N2CCOCC2)c2ccccc21`, for which the inhibition is -5.7%.

For the molecule `CN(Cc1nc2ccccc2s1)C(=O)c1ccc(F)cc1`, the inhibition was -4.17%.

As for `CCN(CC)CCNc1nc(-c2ccc(OC(F)F)cc2)c(C)s1`, the inhibition was -5.12%.

Take `COc1ccc(C2=Nc3cc(C)ccc3OC2)cc1`: the inhibition is 67.5% (active).

Take `CCCOc1ccc(CNC(=O)C2CCN(c3nn4c(=O)cc(C)nc4s3)CC2)cc1`: the inhibition is 7.56%.

Consider `CC(C)n1cnc2c(NCc3ccccc3)cc(N[C@@H](CO)Cc3ccccc3)cc21`, for which the inhibition is 72.8% (active).

`CCOC(=O)c1sc(NC(=O)c2sc(C)nc2C)nc1C`: the inhibition was 13.7%.

For `O=C(Nc1ccc2ccccc2c1)/C(=C\c1ccc2c(c1)OCO2)NC(=O)c1ccco1`, the inhibition is 10.3%.

In the case of `Cc1ccc(/C=N/NC(=S)NC2CCCCC2)o1`, the inhibition was -5.05%.

With `O=C(COC(=O)c1ncc(Cl)c(Cl)c1Cl)NC1CCS(=O)(=O)C1` (configuration not stated), the inhibition was -7.58%.

On to `O=C(O)c1ccc(OCC2CCCO2)cc1` (configuration not stated), for which the inhibition was -8.8%.

For `COc1ccc(C/C(C)=N/NC(=O)c2cc(C)oc2C)cc1`, the inhibition is -5.88%.

Consider `O=C(OCC(=O)N1CCN(c2ccccc2)CC1)c1ccc([N+](=O)[O-])s1`, for which the inhibition is 58.1% (active).

As for `CCCCNC(=O)N1CCN(S(C)(=O)=O)CC1`, the inhibition is -11%.

For `COc1ccccc1NC(=O)C1=C(C)Nc2nc3ccccc3n2C1c1cccs1` (configuration not stated), the inhibition is -5.43%.

In the case of `CCC(CO)Oc1cc(NCc2ccccc2)c2ncn(C3CCCC3)c2c1` (configuration not stated), the inhibition is -0.274%.

Consider `COc1cccc(C(=O)NC(=O)Nc2nc(C)cc(C(F)(F)F)n2)c1`, for which the inhibition was -10.3%.

For the molecule `Cc1cccc(C(=O)Nc2nnc(S(=O)(=O)N3CCCCCC3)s2)c1`, the inhibition was 18.3%.

Regarding `Cc1cn(C)c(=O)n(C)c1=O`, the inhibition was -18.1%.

For the molecule `Nc1ccc(-c2nnc(-c3ccccc3)o2)cc1`, the inhibition is 40%.

For `CC(C)N(C(=O)Cn1c(SCC(=O)N2CCN(c3ccccc3)CC2)nc2ccccc21)C(C)C`, the inhibition was 3.06%.

As for `CC(C)CC(=O)NC(=S)Nc1ccc(F)cc1F`, the inhibition was 3.9%.

Turning to `O=C(O)c1ccc(N/N=C/c2ccc3ncccc3c2)cc1`, the inhibition was 97.1% (active).

As for `CCN(CC)c1ccc(S(=O)(=O)N2CCCCC2)cc1NC(=O)C1=COCCO1`, the inhibition was -1.53%.

Turning to `O=C(Nc1ccccc1)c1ccc2c(c1)OCO2`, the inhibition is 66.7% (active).

`COc1cccc(C(=O)Nc2nnc(S(=O)(=O)N(C)c3ccccc3)s2)c1`: the inhibition is -5.38%.

As for `CCOC(=O)C1=C(NC(=S)NC(=O)c2ccccc2)c2ccccc2CC1(C)C`, the inhibition is -5.5%.

Turning to `COc1ccc(CNc2c(CO)cnc3c2cnn3C)cc1`, the inhibition was 3.66%.

For the molecule `CCOC(=O)c1cc2cc3ccccc3cc2oc1=O`, the inhibition is -4.84%.

For `O=C(Nc1nc2ccccc2s1)c1ccc2c(c1)OCO2`, the inhibition was 94.1% (active).

With `CC(C)CN(Cc1c(O)ccc2c(=O)c(-c3ccccc3)coc12)CC(C)C`, the inhibition was -6.97%.

As for `c1ccc2[nH]c(-c3nc4ccccc4[nH]3)nc2c1`, the inhibition was 92.4% (active).

With `CC[N+](C)(CC)CCC[n+]1c(-c2ccccc2)c2cc(N)ccc2c2ccc(N)cc21`, the inhibition is 96.5% (active).

For the molecule `Cc1ccc(-n2[nH]c(C)c(/C=N/NC(=O)c3cccc([N+](=O)[O-])c3)c2=O)cc1C`, the inhibition is -5.78%.

Regarding `Cc1c(Cl)cccc1NC(=O)NCc1ccc(C)n1C`, the inhibition was -0.511%.

Regarding `COc1ccccc1C1CC(=O)n2c(nc(-c3ccccc3)c2-c2ccccc2)S1` (configuration not stated), the inhibition was -4.43%.

Consider `CS(=O)(=O)Nc1cccc(-c2cn3ccccc3n2)c1`, for which the inhibition was -1.75%.

With `Cc1ccn2cc(C(=O)NC3CCN(Cc4ccccc4)CC3)nc2c1`, the inhibition is 3.06%.

Turning to `O=C(COC(=O)c1ccc2c(c1)OCCO2)NCc1ccccc1Cl`, the inhibition was -14.4%.

As for `CCC1C/C(=C/c2cccs2)C(=O)/C(=C/c2cccs2)C1` (configuration not stated), the inhibition was -8.62%.

With `CC(Sc1nncn1C)C(=O)NCCC1=CCCCC1` (configuration not stated), the inhibition was 5.55%.

As to `COCCOC(=O)c1sc(=S)n(CCOC)c1N`, the inhibition was -1.86%.

In the case of `CN(CC(=O)Nc1ccc(Cl)cc1)CC(=O)Nc1cccc2ccccc12`, the inhibition was -2.39%.

On to `O=C(Nc1ccc(Cl)cn1)c1cnn2cccnc12`, for which the inhibition is -0.161%.

Regarding `Cc1cc(C)nc(NC(=O)c2cccc([N+](=O)[O-])c2)c1`, the inhibition is -2.37%.

Turning to `COc1ccc2[nH]c(C(=O)Nc3ccccc3Cl)cc2c1`, the inhibition was -24.6%.

For `COc1ccccc1-c1nnc(-c2ccc(F)cc2)o1`, the inhibition was 24.5%.

Turning to `COc1ccc(CNC(=O)COc2ccccc2C(=O)c2cnn(-c3ccccc3)c2)cc1OC`, the inhibition was 55.6% (active).

`N/C(=N\OC(=O)c1ccc([N+](=O)[O-])cc1)c1ccccn1`: the inhibition was 89.6% (active).

`Cc1ccsc1C1C(C#N)=C(N)OC2=C1C(=O)CC(C)C2` (configuration not stated): the inhibition is -10.3%.

Consider `O=C(Nc1ccccc1)c1cc2ccccc2[nH]1`, for which the inhibition is 72% (active).

Regarding `CCCOC(=O)c1c(NC(=O)c2cnn3c2NC(c2ccccc2)CC3C(F)(F)F)sc2c1CCCC2` (configuration not stated), the inhibition is -1.5%.

Consider `CCc1ccc(-c2cc(C(=O)NCc3ccco3)c3ccccc3n2)s1`, for which the inhibition was -4.94%.

Consider `CCN(c1ccccc1)S(=O)(=O)c1cc2c(cc1C)n(C)c(=O)c(=O)n2C`, for which the inhibition was -13.5%.

Consider `Cc1c(CC(=O)NCC(=O)NCC(=O)O)c(=O)oc2cc3oc4c(c3cc12)CCCC4`, for which the inhibition was -13.4%.

For `CCOc1ccc(C(O)Cn2c(=N)n(CCN3CCCCC3)c3ccccc32)cc1` (configuration not stated), the inhibition was 4.64%.

For the molecule `O=C1c2ccccc2-c2ncnc3c(N4CCOCC4)cc(N4CCOCC4)c1c23`, the inhibition was -2.88%.

On to `CCN(CC)C(=O)CC1(c2ccccc2OC)CCOC(C(C)C)C1` (configuration not stated), for which the inhibition is -10.8%.

As to `CCOC(=O)c1cccnc1NC(=O)c1ccncc1`, the inhibition is -5.42%.

For `O=C(NCCc1ccco1)C(=O)NCCC1CCCCN1S(=O)(=O)c1ccccc1` (configuration not stated), the inhibition is 2.72%.

As to `Cc1ccc(-n2c(-c3ccc(Cl)cc3)n[nH]c2=S)cc1`, the inhibition is -0.548%.

Consider `Cc1ccc(C(=O)NNC2=Nc3cc([N+](=O)[O-])ccc3OC2)cc1`, for which the inhibition is -6.4%.

Take `CC(OC(=O)CCCOc1ccccc1)C(=O)Nc1ccc(Cl)cn1` (configuration not stated): the inhibition was -14.4%.

`O=c1c2c(nc3cc(-c4cccc(Cl)c4)[nH]n13)CCCC2`: the inhibition was 61.8% (active).

Consider `COc1ccc(C)cc1N(C)C(=O)c1coc(=O)c2ccccc12`, for which the inhibition was -8.47%.

With `CC(=O)Nc1cccc(-c2csc(Nc3cccc(C)n3)n2)c1`, the inhibition was 90.4% (active).

With `CC(C)[C@H](NC(=O)N1CCn2c1nc1ccccc12)C(=O)NC1CC1`, the inhibition was -8.07%.

As to `Cc1ccc(-c2cc(N)on2)cc1`, the inhibition is -6.42%.

Consider `COc1ccccc1N=Cc1c(O)c2ccccc2oc1=O`, for which the inhibition is 58.3% (active).

With `Cc1nc(-c2ccc([N+](=O)[O-])cc2)c(-c2ccccc2)o1`, the inhibition was -11%.

Regarding `Clc1ccc(-c2csc(-c3ccncc3)n2)cc1`, the inhibition is -22.5%.

With `O=C(COC(=O)c1ccccn1)NNC(=O)c1ccc(Br)cc1`, the inhibition was 0.814%.

For the molecule `Cc1ccc(Nc2nc(C)cc(C)c2C(N)=O)cc1`, the inhibition is 5.13%.

Consider `N#Cc1c(N2CCCCC2)nc(N)c2c(N)nc(SCC(=O)O)cc12`, for which the inhibition is 70.8% (active).

For the molecule `COc1ccc(C2/C=C\CN(S(=O)(=O)c3cccs3)CC(=O)N2Cc2ccc(F)cc2)cc1` (configuration not stated), the inhibition is -0.424%.

As for `CC(=O)c1ccccc1NC(=O)CC1(CC(=O)O)CCCCC1`, the inhibition is 1.06%.

For `CCOC(=O)N1CCN(c2c(NCCN3CCN(c4ccccc4F)CC3)c(=O)c2=O)CC1`, the inhibition was -9.98%.

For the molecule `CCC(=O)Nc1ccc2nn(-c3ccc(F)cc3)nc2c1`, the inhibition is 63.6% (active).

Regarding `COc1ccc(-c2noc(CNC(=O)C(C)Oc3ccccc3)n2)cc1` (configuration not stated), the inhibition was -0.358%.

Regarding `Cc1[nH]n(C(N)=S)c(=O)c1N=Nc1ccc(Cl)cc1Cl`, the inhibition was 95.6% (active).

`Oc1ccc(N=Nc2nccs2)c(O)c1`: the inhibition was 72.7% (active).

`CCCN1CC=C2C(C#N)=C(N)C(C#N)(C#N)C(c3cc(OC)ccc3OC)C2C1` (configuration not stated): the inhibition was 0.594%.

For the molecule `Cc1c(Br)c([N+](=O)[O-])nn1CC(=O)N1CCN(Cc2ccccc2)CC1`, the inhibition is -7.38%.

Take `COc1cccc(/C=C/c2ccc3ccccc3n2)c1OC(C)=O`: the inhibition was 17.7%.

Regarding `CCOc1ccc(N/C=C/C(=O)c2cc(OC)c(OC)c(OC)c2)cc1`, the inhibition was -9.53%.

For the molecule `COC(=O)c1ccc(NC(=O)Nc2ccc(C)cc2)cc1`, the inhibition was -16%.

`CN1CCN(c2ncc3c(n2)CC(c2ccccc2F)CC3=O)CC1` (configuration not stated): the inhibition is -5.2%.

Take `CCOC(=O)C(C)n1cnc2c(nnn2-c2cccc(OC)c2)c1=O` (configuration not stated): the inhibition is -4.12%.

On to `COCCN(C(=O)CSCc1ccc(C)cc1)c1c(N)n(CC(C)C)c(=O)[nH]c1=O`, for which the inhibition is -1.3%.

For the molecule `COc1cc(N=Cc2c(O)c3ccccc3oc2=O)c(OC)cc1Cl`, the inhibition is 20%.

In the case of `Cc1cc(C(=O)Nc2nnc(C3CC3)s2)c(C)s1`, the inhibition is 74.1% (active).

With `CCNC(=S)N1CCN(CCN=CC2=C(O)CC(C)(C)CC2=O)CC1`, the inhibition is -4.68%.

Turning to `Cn1c(CCN2CCCCCC2)nc2cc(NC(=O)Nc3ccccc3)ccc21`, the inhibition is 1.11%.

As for `COc1ccc2c(c1OC)C(=O)OC2Nc1nc(-c2ccccc2)cs1` (configuration not stated), the inhibition is 1.85%.

With `COc1ccc(C2=NOC(COC(=O)c3ccc4ccccc4n3)C2)cc1` (configuration not stated), the inhibition is -6.73%.
